Laboratory results reported in PubChem BioAssay AID1117299 (National Center for Advancing Translational Sciences (NCATS), 2015).
Where a structure was tested more than once in an assay, its records may differ in their call. Active and inactive are the calls of the source. Calls follow the shape of the full dose curve.

Settings: Ebola virus entry assay, green fluorescence channel

Compound | AC50 | outcome
CN(C)CCCN1c2ccccc2CCc2ccc(Cl)cc21 | 7.69 µM (active) | 
C[C@@H]1O[C@@H](O[C@H]2CC[C@@]3(C)[C@H](CC[C@@H]4[C@H]3C[C@@H](O)[C@]3(C)[C@@H](C5=CC(=O)OC5)CC[C@]43O)C2)C[C@H](O)[C@@H]1O[C@H]1C[C@H](O)[C@H](O[C@H]2C[C@H](O)[C@@H](O)[C@@H](C)O2)[C@H](C)O1 (stereo in doubt) | 0.112 µM (active) | 
CO[C@H]1C[C@@H]2CC[C@@H](C)[C@@](O)(O2)C(=O)C(=O)N2CCCC[C@@H]2C(=O)O[C@H]([C@H](C)C[C@@H]2CC[C@H](OCCO)[C@H](OC)C2)CC(=O)[C@H](C)C=C(C)[C@@H](O)[C@@H](OC)C(=O)[C@H](C)C[C@H](C)C=CC=CC=C1C |  | inactive
COc1cccc2c1C(=O)c1c(O)c3c(c(O)c1C2=O)C[C@@](O)(C(C)=O)C[C@H]3O[C@H]1C[C@H](N)[C@H](O)[C@H](C)O1 |  | inactive
CC[C@]1(O)C[C@@H]2CN(CCc3c([nH]c4ccccc34)[C@@](C(=O)OC)(c3cc4c(cc3OC)N(C)[C@H]3[C@@](O)(C(=O)OC)[C@H](OC(C)=O)[C@]5(CC)C=CCN6CC[C@]43[C@@H]65)C2)C1 | 0.137 µM (active) | 
CN1CCN(CCCN2c3ccccc3Sc3ccc(C(F)(F)F)cc32)CC1 |  | inactive
CC/C(=C(\c1ccccc1)c1ccc(OCCN(C)C)cc1)c1ccccc1 | 1.53 µM (active) | inactive
CCCCc1oc2ccc(NS(C)(=O)=O)cc2c1C(=O)c1ccc(OCCCN(CCCC)CCCC)cc1 |  | inactive
CC[C@]1(O)C[C@H]2CN(CCc3c([nH]c4ccccc34)[C@@](C(=O)OC)(c3cc4c(cc3OC)N(C=O)[C@H]3[C@@](O)(C(=O)OC)[C@H](OC(C)=O)[C@]5(CC)C=CCN6CC[C@]43[C@@H]65)C2)C1 | 0.217 µM (active) | 
CCCNCC(O)COc1ccccc1C(=O)CCc1ccccc1 (stereo unspecified) |  | inactive
C[C@]12CC[C@@H]3c4ccc(O)cc4C[C@@H](CCCCCCCCCS(=O)CCCC(F)(F)C(F)(F)F)[C@H]3[C@@H]1CC[C@@H]2O (stereo partly specified) | 3.06 µM (active) | 
COc1cc2c(c(OC)c1OC)-c1ccc(OC)c(=O)cc1[C@@H](NC(C)=O)CC2 | 0.0968 µM (active) | 
CN1[C@@H]2CC[C@H]1CC(OC(c1ccccc1)c1ccccc1)C2 (stereo partly specified) | 3.06 µM (active) | 
CN(C)CCOc1ccc(/C(=C(/CCCl)c2ccccc2)c2ccccc2)cc1 | 1.93 µM (active) | 
Cc1nnc(C(C)C)n1C1C[C@H]2CC[C@@H](C1)N2CC[C@H](NC(=O)C1CCC(F)(F)CC1)c1ccccc1 (stereo partly specified) |  | inactive
CN1CCC[C@@H]1CCO[C@](C)(c1ccccc1)c1ccc(Cl)cc1 | 1.93 µM (active) | 
CC[C@H]1OC(=O)[C@H](C)[C@@H](O[C@H]2C[C@@](C)(OC)[C@@H](O)[C@H](C)O2)[C@H](C)[C@@H](O[C@@H]2O[C@H](C)C[C@H](N(C)C)[C@@H]2O)[C@](C)(O)C[C@@H](C)CN(C)[C@H](C)[C@@H](O)[C@]1(C)O | 7.69 µM (active) | 
CO[C@H]1C[C@@H]2CC[C@@H](C)[C@@](O)(O2)C(=O)C(=O)N2CCCC[C@@H]2C(=O)O[C@H]([C@@H](C)C[C@@H]2CC[C@H](O)[C@H](OC)C2)CC(=O)[C@H](C)C=C(C)[C@@H](O)[C@@H](OC)C(=O)[C@H](C)C[C@H](C)C=CC=CC=C1C | 17.7 µM (active) | 
CNCCCC12CCC(c3ccccc31)c1ccccc12 | 6.85 µM (active) | 
CCC1=C[C@@H]2CN(C1)Cc1c([nH]c3ccccc13)[C@@](C(=O)OC)(c1cc3c(cc1OC)N(C)[C@H]1[C@@](O)(C(=O)OC)[C@H](OC(C)=O)[C@]4(CC)C=CCN5CC[C@]31[C@@H]54)C2 | 0.109 µM (active) | 
CC[C@H]1OC(=O)[C@H](C)[C@@H](O[C@H]2C[C@@](C)(OC)[C@@H](O)[C@H](C)O2)C(C)[C@@H](O[C@@H]2O[C@H](C)C[C@H](N(C)C)[C@@H]2O)[C@](C)(OC)C[C@@H](C)C(=O)[C@H](C)[C@@H](O)[C@]1(C)O (stereo partly specified) | 5.44 µM (active) | 
COC(=O)Nc1nc2ccc(C(=O)c3cccs3)cc2[nH]1 | 0.685 µM (active) | 
COC(=O)Nc1nc2ccc(C(=O)c3ccccc3)cc2[nH]1 | 6.11 µM (active) | 
CCCSc1ccc2nc(NC(=O)OC)[nH]c2c1 |  | inactive
CCN(CC)CCNC(=O)c1c(C)[nH]c(/C=C2\C(=O)Nc3ccc(F)cc32)c1C |  | inactive
